We go through 40 compounds from ChEMBL document CHEMBL3433997, “St. Jude Leishmania screening dataset” (2016).

In this test the target is Hexose transporter 1 (Plasmodium falciparum) (UniProt O97467). In words: ST_JUDE_LEISH: Cytotoxicity at 2uM final concentration against transgenic Leishmania Mexicana promastigotes LmPfHT that are glucose transport deficient and complemented with the Plasmodium falciparum hexose transporter. Activity is measured by DNA content using SYBR green in vitro. The format is functional.
Regarding `CCCc1cc(OC)c(CC2c3cc(O)c(C)cc3CCN2C)cc1OC` (stereo not given), the inhibition (commonly the drop in the measured response relative to a control, in per cent) is -4.03%. In the case of `Cc1cc(C2CCN(CCCCNC(=O)c3ccc(NC(=O)c4ccc(Cl)cc4)cc3)CC2)c(C)cc1OC(C)C`, the inhibition is -1.19%. For the compound `Clc1ncnc2scc(-c3ccc(Br)cc3)c12`, the inhibition is 6.35%.

Consider `O=C(c1ccc(Cl)cc1)C1CCN(CCCOc2ccc3c(c2)CCNCC3)CC1`, for which the inhibition was determined as 4.76%. Take `CC1CN(c2cc(=O)n(Cc3ccc(NC(=O)Nc4ccc(-c5ccccc5)cc4)cc3)cn2)CC(C)N1` (stereo not given): the inhibition came to 1.47%. For `Fc1ccc(-c2nc(NCc3cccc(C(F)(F)F)c3)nn2-c2cccc(C(F)(F)F)c2)cc1C(F)(F)F` the value was 1.48%. For `O=C(NCCCc1ccccc1)c1csc(C2CCCN(C(=O)c3ccc(O)c(-c4cccc5ccccc45)c3)C2)n1` (stereo not given) the value was -0.18%; for `CN1CCCC(CN2CCN(Cc3cccc(-c4ccc(-c5nc6cc(C(F)(F)F)ccc6[nH]5)cc4)c3)CC2)C1` (stereo not given), 0.64%; for `COc1cc(CCCOc2c(N)nc(N)nc2N)cc(OC)c1OC`, 3.75%. Regarding `COc1ccc(Cl)cc1-c1nc(C(=O)NCCN2CCCCC2)c(C(C)C)s1`, the inhibition was -0.2%. Turning to `CC(Nc1cc(-c2ccccn2)nc(-c2ccccn2)n1)c1ccccc1` (stereo not given), the inhibition amounted to 12.8%. For `Cc1cc(Cl)c(S(=O)(=O)N(C)c2ccccc2)cc1OCC(=O)NC1CCCCC1` the value was 1.38%.

Regarding `CN(C)CCN(C)Cc1cccc(-c2ccc3c(Nc4ccc(F)cc4Cl)ccnc3c2)c1`, the inhibition was 4.55%.

With `O=C(COc1ccccc1)Nn1cnc2ccccc21`, the inhibition amounted to 0.83%. For `OC(CNCc1ccccc1Oc1ccccc1)c1cc(Br)cs1` (stereo not given) the value was 3.03%; for `O=S(=O)(NCCN1CCCC1)c1ccc(-c2ccc(CNC3Cc4ccccc4C3)cc2)cc1F`, 13.9%. Take `OCC1CCCCN1Cc1cccc(-c2cccc(-c3nc4ccccc4[nH]3)c2)c1` (stereo not given): the inhibition was 4.14%.

As to `CCOC(=O)c1cn(CC)c2cc(OCc3ccccc3)ccc2c1=O`, the inhibition was 0.36%.

Take `COc1ccc(Nc2nccc(NCC(O)c3cccc(C(F)(F)F)c3)n2)cc1` (stereo not given): the inhibition came to 2.47%. Then `O=C1Nc2cccc3c2C1(CCCCN1CCC(c2c(-c4ccccc4)[nH]c4ccccc24)CC1)CCC3` (stereo not given), with 2.74%; and `N#CC(c1ccc(Br)cc1)c1ccc2c(C(F)(F)F)cc(C(F)(F)F)nc2n1` (stereo not given), with 4.44%; and `O=C(Cn1c(CCc2cccc(F)c2F)cc(=O)c2ccccc21)N(CCN1CCCCC1)Cc1ccc(-c2ccc(C(F)(F)F)cc2)cc1`, with 5.08%. As to `CC1(C)CCCN(c2ncc(-c3cccc(CNCc4ccccc4O)c3)cn2)C1`, the inhibition was found to be 2.13%. Consider `Oc1ccc(CCNc2nc(NCCCOc3cccc(CN4CCCCC4)c3Cl)nc(N3CCNCC3)n2)cc1`, for which the inhibition was 1.93%.

Take `CN(C)CCCNCCS(=O)(=O)c1cccc(Nc2ccc(-c3cccc(N(C)C)c3)cn2)c1`: the inhibition came to 1.88%. Regarding `CC1CCCN(c2ccc(NC(=O)c3cccs3)cc2[N+](=O)[O-])C1` (stereo not given), the inhibition came out at 1.19%. Then `CO/C(=C\C=C\c1cc2cc(Cl)c(Cl)cc2[nH]1)C(=O)NCCCN1CCC(c2ccccc2)CC1`, with 5.04%; and `COc1ccc2[nH]c(C)cc(=NN=Cc3ccccc3)c2c1`, with 0.32%.

`COc1ccc(NC(=O)NC2CCN(CCCOc3ccnc4cc(Cl)ccc34)C2)cc1OC` (stereo not given): the inhibition is -0.13%. `C[C@H](Cc1ccc(C[C@@H](C)NCC(O)c2cc(Cl)c(N)c(Cl)c2)cc1)NCC(O)c1cc(Cl)c(N)c(Cl)c1` (stereo not given in full): the inhibition amounted to 0.31%. Take `O=C(NCc1cccc(F)c1)Nc1ccc(-c2ccc(-c3nc4cc(C(F)(F)F)ccc4[nH]3)cc2)cc1`: the inhibition was -0.45%.

As for `COc1cc2nccc(Nc3ccc(OCc4ccc(NC(C)=O)cc4)cc3)c2cc1OC`, the inhibition was 7.36%. With `CCOc1ccc(-c2nonc2NC(=O)c2ccccc2F)cc1OCC`, the inhibition worked out at 1%. Then `OC(CNC1CCCCC1)Cn1c2ccc(I)cc2c2cc(I)ccc21` (stereo not given), with 1.51%.

On to `C=CCOc1ccc(-c2c(C)[nH]c(C)c(Br)c2=O)cc1`, for which the inhibition was found to be 2.01%. `C[C@@H]([C@@H](CCCc1ccc(Cl)cc1)C(=O)N[C@H](C(=O)Nc1cccnc1)C(C)(C)C)N(O)C=O`: the inhibition turned out to be 0.19%. For the compound `N#Cc1cccc(/C=C/C(=O)NC2CCC(CCN3CCc4ccc(-c5cnccn5)cc4CC3)CC2)c1` (stereo not given), the inhibition is 7.48%. In the case of `CCN(CC)CCOc1ccc(C(O)(C#CC(O)(c2ccc(OCCN(CC)CC)cc2)c2ccc([N+](=O)[O-])cc2)c2ccc([N+](=O)[O-])cc2)cc1` (stereo not given), the inhibition came out at 32.7%.

Take `CC(C)(C)c1ccc(NC(=O)c2cccc(CN3CCCN(Cc4ccc(F)cc4)CC3)c2)cc1`: the inhibition worked out at 2.6%. For `Nc1c2c(nc3ccc(C(=O)Nc4ccccc4)cc13)CCCC2` the value was 3.96%.
